Compounds with a hit are over-represented: about 1.7% of the library has one in this group of screens.
GLP-1R inv ag = inverse agonists of human GLP-1 receptor; P43220; HEK293 GLP-1R CRE-luciferase, luminescence, 24 h; GLP-1R form is constitutively active; Potency, µM (series often up to 38.3 µM), for the others: at the top dose activity change, negative = inhibition, usual class: inhibitors; actives 1.6% (n = 410,000); AID 624417; also: % is scaled to controls: 0 for no effect and ±100 for the full control effect; nearly all actives have a fitted effect of over 55% in size
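Seeding at 200 cells/uL, 12 h culture, 24 hr compound treatment, then luciferase reagent and a luminescence read; cells are HEK293 stably expressing a constitutively active GLP-1R plus cAMP-responsive luciferase.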
PTHR1 ag = PTHR1 (human) receptor agonism; Q03431; HEK293 GP2 PTHR1 cells, GloSensor cAMP luminescence, 1 h; Potency, µM (titrated, usually from 115 µM), for inactives: at the top dose activation, usual class: activators; actives 0.075% (n = 410,000); also: nearly all actives have a fitted effect of over 55% in size
Target sequence (Q03431 whole entry, looked up): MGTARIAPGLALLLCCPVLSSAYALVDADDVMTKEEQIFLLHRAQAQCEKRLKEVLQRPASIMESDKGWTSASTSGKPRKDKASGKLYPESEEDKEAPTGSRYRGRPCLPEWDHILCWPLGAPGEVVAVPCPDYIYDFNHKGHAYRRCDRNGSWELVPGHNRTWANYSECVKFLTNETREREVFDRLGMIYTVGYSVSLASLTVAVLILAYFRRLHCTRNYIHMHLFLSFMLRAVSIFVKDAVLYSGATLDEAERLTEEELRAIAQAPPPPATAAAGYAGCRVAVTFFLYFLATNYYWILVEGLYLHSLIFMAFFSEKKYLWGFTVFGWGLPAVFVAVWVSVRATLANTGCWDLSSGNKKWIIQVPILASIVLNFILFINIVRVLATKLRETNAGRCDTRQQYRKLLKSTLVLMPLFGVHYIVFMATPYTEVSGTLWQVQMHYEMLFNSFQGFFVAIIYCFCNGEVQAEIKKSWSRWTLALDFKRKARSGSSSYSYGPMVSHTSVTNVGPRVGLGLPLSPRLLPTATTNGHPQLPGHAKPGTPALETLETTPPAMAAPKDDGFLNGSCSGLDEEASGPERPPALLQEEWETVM
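HEK-293-derived GP2 cells expressing PTHR1 and a GloSensor cAMP reporter, 3,000/well, plated overnight, given luciferin plus IBMX (each 0.5 mM as added) for 1 h at 37 °C, then compound for 1 h at 37 °C. Luminescence was read after 15 min at room temperature.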
GLP1R ag = GLP-1 receptor (human) agonism; AID 624172; Potency, µM (titrated, usually from 45.6 µM), inactives show at the highest dose activation, actives largely listed as activators; actives 0.007% (n = 380,000); HEK293 GLP-1R CRE-luciferase, luminescence, 4-6 h; cells express a hypersensitive GLP-1R form; P43220; also: % of control where 0% means no effect
HEK293 tox = cytotoxic in the GLP-1 receptor inverse agonist counter-screen; AID 624418; HEK293 cAMP-luciferase reporter cells, luminescence, 24 h; actives 0.13% (n = 410,000); Potency, µM (top dose mostly 38.3 µM), for inactives: at the highest dose activity change, negative = inhibition, hits mostly inhibitors;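 also: loss of luciferase light is scored as toxicity; % is scaled to controls: 0 for no effect and ±100 for the full control effect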
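Compound-treated cells are incubated 24 hr at 37 deg C under 5% CO2 after a 12 hour attachment period, then luciferase detection reagent is added and luminescence is measured following 12 min at room temperature; lowered signal indicates toxicity.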
* marks the source's active call; other numbers are inactive results; i = inactive; u = inconclusive; x = no result shown; [ ] = remark or other dose. Calls follow the shape of the dose curve; as a rule, active = well fitted curve in the direction sought with a large enough effect; inconclusive = small, poorly fitted or top-dose-only effect, or another doubt; inactive = no such curve, though single readings can be large; an effect the other way counts as inactive or inconclusive. Potency is read from the fitted curve at half-maximal effect.

SMILES | GLP-1R inv ag | PTHR1 ag | GLP1R ag | HEK293 tox
O=C1C=C(N2CCCCC2)c2ccccc2C1=O | u | -23% | -20% | 10µM*
CCc1ccc(CNC(=O)c2ccc(Cn3c(=O)c4cccn4c4cccnc43)cc2)cc1 | 11% | -18% | x | 4%
O=C(Nc1ccc(S(=O)(=O)N2CCCCC2)cc1)C1CCN(C(=O)c2ccco2)CC1 | u | -45% | 6% | 1%
CN1/C(=C\C=C(/C#N)C(=O)Nc2ccc(Cl)cc2)C(C)(C)c2ccccc21 | 20% | i | 3% | 28%
CCOc1ccc(C2=C(C=C(C#N)C#N)C(c3ccccc3)c3ccccc3O2)cc1 (stereo not given) | 6.3µM* | -25% | -4% | -12%
CCCCN1CC(COCc2ccccc2)Oc2cccc(Oc3ccccc3)c2S1(=O)=O (stereo not given) | u | 12% | 0% | 13%
O=C(C(Cc1ccccc1)N1C(=O)c2ccccc2C1=O)N1c2ccccc2CCc2ccccc21 (stereo not given) | 13µM* | i | -1% | 6%
O=C(/C=C/NNC(=O)c1ccc(Br)cc1)c1ccccc1 | u | -13%[57.5 µM] | -9% | u
CC1=C(CO)C(=O)OC([C@@H](C)C2CC[C@H]3C4C[C@H]5O[C@]56[C@@H](O)C=CC(=O)[C@]6(C)C4CC[C@]23C)C1 (stereo not given in full) | 10% | -52% | -19% | 13µM*
O=C(OCc1cn([C@@H]2CN(C(=O)C3CCCCC3)[C@@H](c3ccccc3)C[C@H]2O)nn1)c1ccccc1 | -4% | -16% | -4% | -13%
CC1(C)CC(=O)c2cc(C(=O)NNc3ccccc3)c(=O)n(-c3ccccc3)c2C1 | 1µM* | i | 2% | -8%
CC(C)CNC(=O)COC(=O)c1c2c(nc3ccccc13)/C(=C\c1cccs1)CC2 | 4.5µM* | -4% | -9% | i
CCN(CC)CC#CC(OC)(c1ccccc1)c1ccccc1 | 5µM* | -8% | -1% | -9%
Cc1nn(C(C)(C)C)c(OC(=O)c2ccc3c(c2)OCO3)c1S(=O)(=O)c1ccccc1 | 10µM* | -1%[57.5 µM] | -6% | -6%
COc1ccc(C(=O)NC(Nc2ccccc2)C(Cl)(Cl)Cl)cc1 (stereo not given) | 7.1µM* | i | -5% | -18%
O=S(=O)(Nc1cc(C(F)(F)F)ccc1N1CCOCC1)c1ccccc1 | -27% | i | -2% | 3%
COc1cc(-c2cc(C(=O)Nc3ccc(S(=O)(=O)NCc4ccco4)cc3)c3ccccc3n2)cc(OC)c1OC | 2µM* | i | 2% | -11%
COc1ccc(-c2c(-c3cc(OC)cc(OC)c3)n(C)c3ccc(-c4cccc5[nH]ccc45)cc23)cc1 | u | -13% | -3% | 6%
CN(C)C1(CNC(=O)C2CCN(S(=O)(=O)c3cc(Cl)ccc3Cl)CC2)CCCCC1 | 10µM* | -5% | 7% | u
CCN(CC)c1ccc(NC(=O)c2cccn2-c2nnc(N3CCCCC3)s2)c(C)c1 | u | -29% | x | 1%
Cc1ccc(CNc2oc(-c3ccc(COc4ccc(C)cc4)o3)nc2C#N)cc1 | 11% | -60% | x | 0%
CCOC(=O)c1sc(=S)n(Cc2ccccc2)c1C | 8.9µM* | i | 16% | -14%
CCOc1ccc(/C=N/NC(=S)NC2CC3C=CC2C3)cc1 (stereo not given) | 3.2µM* | i | 14% | 7%
CNc1ncnc2sc(-c3ccccc3)cc12 | -12%[0.307 µM] | -24% | u | 8%[0.307 µM]
COCCCNC(=S)N/N=C/c1ccc(O)cc1O | 32% | i | 13% | 16%
SMILES | GLP-1R inv ag | PTHR1 ag | GLP1R ag | HEK293 tox
Fc1ccc(-c2cc(-c3ccc(F)cc3)c3c(n2)-c2cc(F)ccc2OC3)cc1 | 11% | -17% | 2% | 7%
NS(=O)(=O)c1ccc(NC(=S)NCc2ccc(Cl)cc2)cc1 | 4µM* | u | 2% | -2%
COc1ccc(/C=N/Nc2nc(Nc3ccccc3)nc(N3CCCC3)n2)cc1[N+](=O)[O-] | 8% | -20% | 14% | u
OC(COc1cccc2ccccc12)CN1CCN(c2ccccc2Cl)CC1 (stereo not given) | u | -19% | 26% | u
CCOc1ccc(CCNC(=O)Cn2ncc3c([nH]c4ccccc43)c2=O)cc1OCC | 2% | i | x | -4%
CC1(C)CC(=O)C=C(NCCN2CCN(C(=S)Nc3ccccc3)CC2)C1 | 6% | -9% | 2% | -1%
Cc1ccccc1CN1c2ccccc2S(=O)(=O)c2ccccc21 | 1% | -35% | x | 19%
CN(C)CCCN(C(=O)c1ccc2c(c1)CCCC2)c1nc2ccc(Cl)cc2s1 | 5µM* | -6% | -47% | -25%
O=C(Oc1cccc(C(=S)N2CCOCC2)c1)c1ccc([N+](=O)[O-])cc1 | -10% | -36% | -1% | 17%
Cc1ccc(N(C)S(=O)(=O)c2cccc(C(=O)NCC(c3ccco3)N3CCCC3)c2)cc1 (stereo not given) | 10µM* | -16% | -4% | 3%
COc1ccc(C(=O)C2CCCN(Cc3cc(C)c(O)c(C)c3)C2)c(OC)c1 (stereo not given) | 4.5µM* | -5% | -8% | 0%
Cc1c(C(=O)NCc2ccc(F)cc2)c(-c2ccccc2)nn1-c1ccccc1 | 5µM* | -11%[57.5 µM] | 5% | 2%
O=C(COc1ccccc1[N+](=O)[O-])N1CCC(c2nc3ccccc3o2)CC1 | -10% | i | x | 1%
COC(=O)C(Nc1ccccc1Cl)(c1cc(C)c(O)c(C)c1)C(F)(F)F (stereo not given) | 4.5µM* | -25%[57.5 µM] | -24% | u
CCCc1ccc(-c2cc(C(=O)N3CCN(c4ccccn4)CC3)c3ccccc3n2)cc1 | 3.2µM* | -16% | -2% | -13%
COc1ccc(CSc2nnc(Cc3sc(-c4ccccc4)nc3-c3ccccc3)o2)cc1 | 10µM* | -5%[57.5 µM] | 1% | -4%
O=[N+]([O-])c1ccc(Sc2cccc3cccnc23)c([N+](=O)[O-])c1 | u | i | 0% | 3.2µM*
CC1CCN(S(=O)(=O)c2ccc(NC(=O)CN3CCCC3)cc2)CC1 | 1.8µM* | i | 10% | 7%
Cc1ccc(NC2=Nc3ccccc3N3C2=Nc2c(c(C)nn2-c2ccccc2)C3c2ccc(O)c(O)c2)cc1 (stereo not given) | 11µM* | -7%[57.5 µM] | -21% | 124%
COc1cccc(CNC(=O)CN2C(=O)CCCc3ccccc32)c1OC | 14% | -21% | x | -7%
CC(=O)Nc1ccc(CNc2nc(NC(C)C)nc3cc(-c4ccccc4)sc23)cc1 | 11µM* | -37% | -13% | u
CCSc1nc2ccccc2c(OCc2ccc(Cl)cc2)c1C(=O)OC | 22µM* | i | x | 4%
O=C(c1ccc(Br)cc1)C(CN1CCOCC1)c1ccccc1 (stereo not given) | u | -46% | -6% | u
CCc1ccc(NC(=O)CSc2nc3ncccc3[nH]2)cc1 | 1% | -32% | x | -3%

Compound activity as filed in PubChem BioAssay.
